Test [1] is described as follows: Quantitative High-Throughput drug screen in 47 multiple myeloma cell lines against the NCATS MIPE library collection: MM1R_ATCC cell viability assay (AID 1918981). Further: nearly all actives have a fitted effect of over 35% in size. Further: potency means the concentration at half of the fitted maximal effect. In a few lines:
(§1)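 Inhibition of viability over 48 h was scored by ATP content (CellTiter-Glo) in 500-cell wells. Zero and full viability were defined by media-only and DMSO-only wells.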

Test [2] can be described thus: Quantitative High-Throughput drug screen in 47 multiple myeloma cell lines against the NCATS MIPE library collection: LP1_DSMZ cell viability assay (AID 1918982). Further: nearly all actives have a fitted effect of over 35% in size. Further: potency means the concentration at half of the fitted maximal effect. In a few lines: as §1
Test [3] in a line: Quantitative High-Throughput drug screen in 47 multiple myeloma cell lines against the NCATS MIPE library collection: KMS28PE_JCRB cell viability assay (AID 1918983). Further: nearly all actives have a fitted effect of over 35% in size. Further: potency means the concentration at half of the fitted maximal effect. Put shortly: as §1
Test [4] in a line: Quantitative High-Throughput drug screen in 47 multiple myeloma cell lines against the NCATS MIPE library collection: L363_DSMZ cell viability assay (AID 1918984). Further: nearly all actives have a fitted effect of over 40% in size. Further: potency means the concentration at half of the fitted maximal effect. In a few lines: as §1
Test [5] in a line: Quantitative High-Throughput drug screen in 47 multiple myeloma cell lines against the NCATS MIPE library collection: KMS34_JCRB cell viability assay (AID 1918985). Further: nearly all actives have a fitted effect of over 40% in size. Further: potency means the concentration at half of the fitted maximal effect. In a few lines:
as §1

Test [6] in a line: Quantitative High-Throughput drug screen in 47 multiple myeloma cell lines against the NCATS MIPE library collection: OPM1_PLB cell viability assay (AID 1918989). Further: nearly all actives have a fitted effect of over 40% in size. Further: potency means the concentration at half of the fitted maximal effect. In a few lines: as §1
Test [7] is described as follows: Quantitative High-Throughput drug screen in 47 multiple myeloma cell lines against the NCATS MIPE library collection: OCIMY5_PLB cell viability assay (AID 1918988). Further: nearly all actives have a fitted effect of over 65% in size. Further: potency means the concentration at half of the fitted maximal effect. In a few lines:
as §1

Test [8] is described as follows: Quantitative High-Throughput drug screen in 47 multiple myeloma cell lines against the NCATS MIPE library collection: SKMM1_PLB cell viability assay (AID 1919863). Further: nearly all actives have a fitted effect of over 35% in size. Further: potency means the concentration at half of the fitted maximal effect. To be noted: SKMM1 myeloma viability, CellTiter-Glo ATP, 48 h; viability: stronger effect = lower value. Put shortly: as §1
On the technique in general: Cellular ATP, detected with luciferase, serves as a proxy for viable cell number.

Test [9] in a line: Quantitative High-Throughput drug screen in 47 multiple myeloma cell lines against the NCATS MIPE library collection: MM1S_ATCC cell viability assay (AID 1918980).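 Further: 100% = wells with DMSO only and 0% = wells with media only; nearly all actives have a fitted effect of over 45% in size.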 In a few lines: as §1
The nature of test [10]: Quantitative High-Throughput drug screen in 47 multiple myeloma cell lines against the NCATS MIPE library collection: OCIMY7_PLB cell viability assay (AID 1918987). Further: nearly all actives have a fitted effect of over 65% in size. Further: potency means the concentration at half of the fitted maximal effect. The note with it: OCI-MY7 myeloma viability, CellTiter-Glo ATP, 48 h; viability (% of DMSO): at 45.8 µM (top of the series). Put shortly: as §1

Inconclusive results are not listed. Unmarked numbers belong to inactive results. Activity calls are given as the source filed them. The call rests on the fitted dose curve; in most records, active means well fitted cell-killing curve with a large enough effect; inconclusive means small, poorly fitted or top-dose-only effect, or effect the other way; inactive means no such curve, though single readings can be large or run the other way. Positions of bridges follow the written chain, without caps; N, C: chain ends. Non-standard residues stand in square brackets, D forms with d. Residues, ends and D or L forms follow the SMILES beside them. ξ: configuration not given here. *: point of attachment. Octanoyl(6-Me) = CCC(C)CCCCC(=O)*; ξThr(3R) = C[C@@H](O)C(N)C(=O)O; dDab = NCC[C@@H](N)C(=O)O; Dab = NCC[C@H](N)C(=O)O

For the molecule `O=C(c1ccc(F)cc1)N1CCC[C@H](c2nc(-c3ccc(F)cc3)no2)C1`, the Potency result in test [1], in [2], in test [3], in test [4], in test [5] and in test [6] was “inactive” in each case.
As to `CC(=O)OCC(=O)[C@@]1(O)CC[C@H]2[C@@H]3CCC4=CC(=O)CC[C@]4(C)[C@@H]3C(=O)C[C@@]21C`, the Potency result in test [1], in [2], in test [3], in test [4], in test [5] and in test [7] was “inactive” each time. Further, in test [8], the viability – broadly, a read-out of living cells in per cent, often relative to untreated cells – is 120%.
With `CCc1cc(C(C)=NOCc2ccc(C3CCCCC3)c(C(F)(F)F)c2)ccc1CN1CC(C(=O)O)C1`, the Potency result in test [9] is “inactive”. Moreover, the results for the Potency in test [10], in test [6] and in test [8] were 16.6 µM (active), 18.7 µM (active) and 18.7 µM (active), respectively.
For the molecule `CC(C)(O)CC[C@@H](O)[C@](C)(O)[C@H]1CC[C@@]2(O)C3=CC(=O)[C@@H]4C[C@@H](O)[C@@H](O)C[C@]4(C)[C@@H]3CC[C@]12C`, the Potency entry in test [1], in [2], in test [5], in test [10], in test [7] and in test [6] was “inactive” each time.
Turning to `CCC(C)CCCCC(=O)N[C@@H](CCN)C(=O)NC(C(=O)N[C@H](CCN)C(=O)N[C@@H]1CCNC(=O)C([C@@H](C)O)NC(=O)[C@@H](CCN)NC(=O)[C@@H](CCN)NC(=O)[C@@H](CC(C)C)NC(=O)[C@H](Cc2ccccc2)NC(=O)[C@H](CCN)NC1=O)[C@@H](C)O` (stereo partly drawn) ({Octanoyl(6-Me)}-[Dab][ξThr(3R)][dDab][dDab][Dab]F[dL][dDab][dDab][ξThr(3R)]; lactam 4-C), the Potency entry in test [1], in test [2], in test [3], in test [5] and in test [10] was “inactive” in each case. For the same molecule, the viability in test [8] was 110%.
`CC(=O)ON=C1C(c2c(O)[nH]c3cc(Br)ccc23)=Nc2ccccc21`: the Potency is 16.6 µM (active) in test [1]; 11.8 µM (active) in test [2]; 20.9 µM (active) in test [3]; 3.72 µM (active) in [4]; 4.69 µM (active) in test [5]; 1.48 µM (active) in [10]. The Potency is 3.72 µM (active) in [6] and 18.7 µM (active) in test [8].
For the molecule `O=C1NC(O)CCN1[C@@H]1O[C@H](CO)[C@H](O)[C@H]1O` (stereo not given in full), the Potency entry in test [1], in test [3] and in test [6] was “inactive” throughout. The Potency in [2] was 5.9 µM (active). The viability in test [8] was 122%.
In the case of `N#CC(=C(N)Sc1ccc(N)cc1)c1ccccc1C(F)(F)F`, the Potency is 14.8 µM (active) in test [1]; 16.6 µM (active) in test [2]; 6.62 µM (active) in test [3]; 0.148 µM (active) in test [10]; 16.6 µM (active) in test [7]; 7.43 µM (active) in test [8]. The Potency entry in test [5] is “inactive”.
Consider `CC(C)(O)[C@H]1CC[C@@](C)([C@H]2[C@@H](O)C[C@@]3(C)[C@@H]4C[C@H](O[C@@H]5O[C@H](CO)[C@@H](O)[C@H](O)[C@@H]5O)[C@H]5C(C)(C)[C@@H](O[C@@H]6OC[C@@H](O)[C@H](O)[C@@H]6O)CC[C@@]56C[C@@]46CC[C@]23C)O1`, for which the Potency result in [1], in test [2], in [3], in test [5] and in [10] was “inactive” throughout. The Potency in test [6] was 16.6 µM (active).
`COc1ccc(C[C@@H](C)[C@@H](C)Cc2ccc(OC)c(OC)c2)cc1OC`: the Potency in [1] was 1.05 µM (active); in test [3] it was 0.332 µM (active); in test [4], 0.166 µM (active); in test [5] it was 0.132 µM (active); in [10] it was 0.296 µM (active); in test [7], 0.469 µM (active). For the same molecule, the figures for the Potency in test [6] and in [8] were 0.264 µM (active) and 0.372 µM (active), respectively.
As for `c1cc(N[C@@H]2CCNC2)nc(-c2cnc3ccc(-c4cn[nH]c4)cn23)c1`, the Potency is 20.9 µM (active) in [1]; 16.6 µM (active) in test [3]; 7.43 µM (active) in test [4]; 7.43 µM (active) in test [10]; 13.2 µM (active) in [7]; 26.4 µM (active) in test [8].
Take `C[C@](Cc1c[nH]c2ccccc12)(NC(=O)OC1C2CC3CC(C2)CC1C3)C(=O)NC[C@H](NC(=O)CCC(=O)O)c1ccccc1` (stereo not given in full): the Potency result in test [1] and in test [2] was “inactive” each time. In addition, the viability in [8] was 114%.
Consider `C=C[C@@H]1CN2CCC1C[C@H]2[C@H](O)c1ccnc2ccc(OC)cc12` (stereo not given in full), for which the Potency entry in test [1], in [2], in test [3] and in test [4] was “inactive” in each case. Moreover, in [7], the Potency is 18.7 µM (active). Also, the viability in [8] was 93.1%.
As to `CC[C@H](CC[C@@H](C)[C@H]1CC[C@H]2[C@@H]3CC=C4C[C@@H](O)CC[C@]4(C)[C@@H]3CC[C@]12C)C(C)C`, the Potency entry in test [1], in [2], in [5], in test [7] and in test [6] was “inactive” in each case. For the same molecule, the viability in test [8] is 106%.
For `C=C(C)[C@@H]1CC[C@]2(C)CC[C@]3(C)[C@H](CC[C@@H]4[C@@]5(C)CC[C@H](O)C(C)(C)[C@H]5CC[C@]43C)[C@@H]12`, the Potency result in [1], in test [3], in test [5], in test [7] and in test [6] was “inactive” in each case.
`CCCCCCCCCCCCc1ccc(S(=O)(=O)Nc2nncs2)cc1`: the Potency entry in [2], in test [3], in test [4], in test [5], in [7] and in test [6] was “inactive” throughout.
Take `CC1(C)[C@H](O[C@H]2O[C@H](C(=O)O)[C@@H](O)[C@H](O)[C@H]2O[C@@H]2O[C@H](C(=O)O)[C@@H](O)[C@H](O)[C@H]2O)CC[C@@]2(C)[C@H]1CC[C@]1(C)[C@H]2C(=O)C=C2[C@H]3C[C@@](C)(C(=O)O)CC[C@]3(C)CC[C@]21C`: the Potency entry in [3], in test [5], in test [7] and in test [6] was “inactive” in each case. In addition, the viability in test [8] is 142%.

The record behind these values is PubChem BioAssay (NCATS).
